# Test results: ChEMBL document CHEMBL1961873, “Compounds: GSK PKIS; Assays: Nanosyn kinase panel” (2012)
# “And” between values parts separate entries of the source, which are not always exact repeats. Identical values can stand only once.
# Tests used:
# [1] = molecular target: T1, Aurora kinase A (Homo sapiens) (UniProt O14965); conditions: at 1 µM;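 also: values are mean percent inhibition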
# T1 sequence (whole entry): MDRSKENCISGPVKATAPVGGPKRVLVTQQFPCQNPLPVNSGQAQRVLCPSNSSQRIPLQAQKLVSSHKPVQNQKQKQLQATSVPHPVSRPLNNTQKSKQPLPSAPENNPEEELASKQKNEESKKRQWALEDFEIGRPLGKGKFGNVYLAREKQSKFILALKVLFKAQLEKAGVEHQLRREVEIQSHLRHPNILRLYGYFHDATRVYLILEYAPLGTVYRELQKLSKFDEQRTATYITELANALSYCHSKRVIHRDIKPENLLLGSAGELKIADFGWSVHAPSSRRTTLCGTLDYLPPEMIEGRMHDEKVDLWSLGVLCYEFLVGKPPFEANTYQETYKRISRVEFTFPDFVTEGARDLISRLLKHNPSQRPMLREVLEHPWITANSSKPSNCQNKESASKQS
# [2] = molecular target: Aurora kinase B (Homo sapiens) (UniProt Q96GD4); conditions: at 0.1 µM
# Sequence of Aurora kinase B (Homo sapiens) (Q96GD4 whole entry): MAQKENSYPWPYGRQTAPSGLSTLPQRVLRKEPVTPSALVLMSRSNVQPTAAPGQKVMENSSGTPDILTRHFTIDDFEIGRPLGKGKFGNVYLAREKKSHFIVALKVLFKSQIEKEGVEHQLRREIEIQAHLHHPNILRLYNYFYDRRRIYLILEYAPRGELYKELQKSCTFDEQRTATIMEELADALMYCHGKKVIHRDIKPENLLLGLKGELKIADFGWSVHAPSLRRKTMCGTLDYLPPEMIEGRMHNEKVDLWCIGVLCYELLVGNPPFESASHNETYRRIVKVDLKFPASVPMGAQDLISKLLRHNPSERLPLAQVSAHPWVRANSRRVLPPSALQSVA
# [3] = molecular target: Aurora kinase B (Homo sapiens) (UniProt Q96GD4); conditions: at 1 µM
# [4] = molecular target: T2, Aurora kinase C (Homo sapiens) (UniProt Q9UQB9); conditions: at 0.1 µM
# T2 sequence (whole entry): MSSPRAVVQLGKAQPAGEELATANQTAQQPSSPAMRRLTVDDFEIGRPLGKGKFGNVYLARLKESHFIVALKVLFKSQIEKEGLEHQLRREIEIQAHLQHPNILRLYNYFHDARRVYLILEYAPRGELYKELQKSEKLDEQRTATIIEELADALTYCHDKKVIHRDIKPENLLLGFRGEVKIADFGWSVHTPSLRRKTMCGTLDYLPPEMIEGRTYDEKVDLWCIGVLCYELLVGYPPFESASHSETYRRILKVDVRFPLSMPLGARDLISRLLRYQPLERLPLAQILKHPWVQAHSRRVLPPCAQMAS
# [5] = molecular target: T2, Aurora kinase C (Homo sapiens); conditions: at 1 µM
# [6] = molecular target: Serine/threonine-protein kinase 10 (Homo sapiens) (UniProt O94804); conditions: at 0.1 µM
# Sequence of Serine/threonine-protein kinase 10 (Homo sapiens) (O94804 whole entry, looked up): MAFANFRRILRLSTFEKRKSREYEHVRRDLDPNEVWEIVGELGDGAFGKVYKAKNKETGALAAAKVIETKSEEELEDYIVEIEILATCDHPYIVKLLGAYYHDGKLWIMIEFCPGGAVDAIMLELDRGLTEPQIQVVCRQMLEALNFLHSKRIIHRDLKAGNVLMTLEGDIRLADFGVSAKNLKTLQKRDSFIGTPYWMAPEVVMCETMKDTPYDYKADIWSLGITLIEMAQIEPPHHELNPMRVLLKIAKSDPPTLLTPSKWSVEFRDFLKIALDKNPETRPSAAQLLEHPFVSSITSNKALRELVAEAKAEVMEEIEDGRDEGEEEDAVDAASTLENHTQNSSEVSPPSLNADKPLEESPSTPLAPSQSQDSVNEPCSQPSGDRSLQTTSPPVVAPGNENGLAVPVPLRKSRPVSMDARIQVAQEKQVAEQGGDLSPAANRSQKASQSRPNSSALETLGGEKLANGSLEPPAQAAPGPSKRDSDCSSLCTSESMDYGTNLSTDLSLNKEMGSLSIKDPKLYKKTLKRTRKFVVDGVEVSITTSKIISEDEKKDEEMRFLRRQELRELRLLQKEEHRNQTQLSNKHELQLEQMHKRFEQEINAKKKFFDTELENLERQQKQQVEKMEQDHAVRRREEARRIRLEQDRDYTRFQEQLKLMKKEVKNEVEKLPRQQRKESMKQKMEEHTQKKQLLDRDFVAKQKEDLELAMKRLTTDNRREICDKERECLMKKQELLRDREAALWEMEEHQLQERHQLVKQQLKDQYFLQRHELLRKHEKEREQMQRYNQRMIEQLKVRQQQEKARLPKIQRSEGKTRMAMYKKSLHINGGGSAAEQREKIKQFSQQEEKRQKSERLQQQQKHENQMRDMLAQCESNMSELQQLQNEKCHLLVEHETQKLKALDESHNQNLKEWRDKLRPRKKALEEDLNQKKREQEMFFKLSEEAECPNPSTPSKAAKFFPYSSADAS
# [7] = molecular target: Serine/threonine-protein kinase 10 (Homo sapiens) (UniProt O94804); conditions: at 1 µM
# [8] = molecular target: T3, Mitogen-activated protein kinase kinase kinase kinase 2 (Homo sapiens) (UniProt Q12851); conditions: at 0.1 µM
# T3 sequence (whole entry): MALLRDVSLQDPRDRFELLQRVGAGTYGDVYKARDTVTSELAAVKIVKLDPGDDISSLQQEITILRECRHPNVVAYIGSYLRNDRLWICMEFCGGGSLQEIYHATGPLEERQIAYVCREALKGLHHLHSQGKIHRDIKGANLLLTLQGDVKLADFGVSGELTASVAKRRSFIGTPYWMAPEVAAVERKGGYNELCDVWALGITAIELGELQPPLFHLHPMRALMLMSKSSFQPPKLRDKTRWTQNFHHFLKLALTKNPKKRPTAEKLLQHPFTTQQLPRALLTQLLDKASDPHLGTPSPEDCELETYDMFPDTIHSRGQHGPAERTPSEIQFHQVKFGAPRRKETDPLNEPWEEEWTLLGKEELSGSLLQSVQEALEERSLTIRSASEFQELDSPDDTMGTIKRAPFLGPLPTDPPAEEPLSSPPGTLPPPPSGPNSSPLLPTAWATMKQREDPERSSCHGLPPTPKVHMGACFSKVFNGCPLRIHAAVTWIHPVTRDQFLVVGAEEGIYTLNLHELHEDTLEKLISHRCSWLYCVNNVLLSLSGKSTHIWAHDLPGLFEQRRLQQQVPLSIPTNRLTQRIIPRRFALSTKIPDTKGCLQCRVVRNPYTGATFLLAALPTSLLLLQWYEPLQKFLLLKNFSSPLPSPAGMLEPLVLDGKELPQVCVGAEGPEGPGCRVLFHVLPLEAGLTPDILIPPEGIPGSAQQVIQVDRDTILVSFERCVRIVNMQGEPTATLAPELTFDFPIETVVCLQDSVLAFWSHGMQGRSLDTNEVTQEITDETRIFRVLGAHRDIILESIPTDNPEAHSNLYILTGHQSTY
# [9] = molecular target: T3, Mitogen-activated protein kinase kinase kinase kinase 2 (Homo sapiens); conditions: at 1 µM
# [10] = molecular target: Mitogen-activated protein kinase kinase kinase kinase 4 (Homo sapiens) (UniProt O95819); conditions: at 0.1 µM
# Sequence of Mitogen-activated protein kinase kinase kinase kinase 4 (Homo sapiens) (O95819 2-1239 limits assumed): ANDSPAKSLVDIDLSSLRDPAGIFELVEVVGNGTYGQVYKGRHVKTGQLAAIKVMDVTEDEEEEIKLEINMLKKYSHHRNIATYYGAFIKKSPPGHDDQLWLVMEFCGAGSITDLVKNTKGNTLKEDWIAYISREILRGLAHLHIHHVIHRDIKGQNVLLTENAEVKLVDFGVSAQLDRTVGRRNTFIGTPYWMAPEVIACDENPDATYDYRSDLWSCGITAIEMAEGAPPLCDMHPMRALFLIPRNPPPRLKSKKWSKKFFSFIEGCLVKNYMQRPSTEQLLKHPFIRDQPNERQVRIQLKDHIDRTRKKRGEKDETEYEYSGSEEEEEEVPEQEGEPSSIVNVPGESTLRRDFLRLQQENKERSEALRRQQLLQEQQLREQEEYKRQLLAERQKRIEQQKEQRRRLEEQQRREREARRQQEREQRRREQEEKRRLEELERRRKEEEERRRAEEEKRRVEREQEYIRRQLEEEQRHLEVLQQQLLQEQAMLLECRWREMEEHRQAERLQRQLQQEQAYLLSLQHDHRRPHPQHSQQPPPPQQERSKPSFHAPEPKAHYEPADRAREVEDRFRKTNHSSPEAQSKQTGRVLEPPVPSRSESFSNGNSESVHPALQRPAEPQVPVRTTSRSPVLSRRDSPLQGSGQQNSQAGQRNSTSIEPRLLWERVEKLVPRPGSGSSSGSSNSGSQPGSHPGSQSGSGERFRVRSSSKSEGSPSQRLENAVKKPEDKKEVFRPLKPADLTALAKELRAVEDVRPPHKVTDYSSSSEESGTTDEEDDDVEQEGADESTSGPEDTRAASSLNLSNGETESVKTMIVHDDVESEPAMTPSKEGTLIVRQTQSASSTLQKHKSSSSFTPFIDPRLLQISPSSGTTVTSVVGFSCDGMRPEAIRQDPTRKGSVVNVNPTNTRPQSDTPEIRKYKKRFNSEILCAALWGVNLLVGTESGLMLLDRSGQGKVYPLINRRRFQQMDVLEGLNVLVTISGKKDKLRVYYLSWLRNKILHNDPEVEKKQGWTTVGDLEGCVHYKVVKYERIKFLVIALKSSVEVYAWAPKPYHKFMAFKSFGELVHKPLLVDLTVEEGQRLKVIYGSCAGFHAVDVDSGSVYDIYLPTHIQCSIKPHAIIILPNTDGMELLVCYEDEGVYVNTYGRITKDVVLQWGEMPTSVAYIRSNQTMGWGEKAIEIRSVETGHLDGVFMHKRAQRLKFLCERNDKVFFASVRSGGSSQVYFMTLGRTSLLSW
# [11] = molecular target: Mitogen-activated protein kinase kinase kinase kinase 4 (Homo sapiens) (UniProt O95819); conditions: at 1 µM
# [12] = molecular target: Dual specificity mitogen-activated protein kinase kinase 1 (Homo sapiens) (UniProt Q02750); conditions: at 0.1 µM
# Sequence of Dual specificity mitogen-activated protein kinase kinase 1 (Homo sapiens) (Q02750 whole entry): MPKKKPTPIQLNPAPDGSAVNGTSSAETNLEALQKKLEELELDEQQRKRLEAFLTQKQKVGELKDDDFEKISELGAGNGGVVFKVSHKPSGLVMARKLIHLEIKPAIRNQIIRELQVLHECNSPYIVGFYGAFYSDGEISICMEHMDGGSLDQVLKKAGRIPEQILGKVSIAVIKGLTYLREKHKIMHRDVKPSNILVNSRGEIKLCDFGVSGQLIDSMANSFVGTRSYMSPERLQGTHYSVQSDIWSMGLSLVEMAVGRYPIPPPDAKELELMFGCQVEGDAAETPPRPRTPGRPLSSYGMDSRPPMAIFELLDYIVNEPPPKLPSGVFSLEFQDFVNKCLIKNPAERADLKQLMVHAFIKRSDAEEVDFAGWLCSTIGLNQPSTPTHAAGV
# [13] = molecular target: Dual specificity mitogen-activated protein kinase kinase 1 (Homo sapiens) (UniProt Q02750); conditions: at 1 µM
# [14] = molecular target: Misshapen-like kinase 1 (Homo sapiens) (UniProt Q8N4C8); conditions: at 0.1 µM
# Sequence of Misshapen-like kinase 1 (Homo sapiens) (Q8N4C8 whole entry, looked up): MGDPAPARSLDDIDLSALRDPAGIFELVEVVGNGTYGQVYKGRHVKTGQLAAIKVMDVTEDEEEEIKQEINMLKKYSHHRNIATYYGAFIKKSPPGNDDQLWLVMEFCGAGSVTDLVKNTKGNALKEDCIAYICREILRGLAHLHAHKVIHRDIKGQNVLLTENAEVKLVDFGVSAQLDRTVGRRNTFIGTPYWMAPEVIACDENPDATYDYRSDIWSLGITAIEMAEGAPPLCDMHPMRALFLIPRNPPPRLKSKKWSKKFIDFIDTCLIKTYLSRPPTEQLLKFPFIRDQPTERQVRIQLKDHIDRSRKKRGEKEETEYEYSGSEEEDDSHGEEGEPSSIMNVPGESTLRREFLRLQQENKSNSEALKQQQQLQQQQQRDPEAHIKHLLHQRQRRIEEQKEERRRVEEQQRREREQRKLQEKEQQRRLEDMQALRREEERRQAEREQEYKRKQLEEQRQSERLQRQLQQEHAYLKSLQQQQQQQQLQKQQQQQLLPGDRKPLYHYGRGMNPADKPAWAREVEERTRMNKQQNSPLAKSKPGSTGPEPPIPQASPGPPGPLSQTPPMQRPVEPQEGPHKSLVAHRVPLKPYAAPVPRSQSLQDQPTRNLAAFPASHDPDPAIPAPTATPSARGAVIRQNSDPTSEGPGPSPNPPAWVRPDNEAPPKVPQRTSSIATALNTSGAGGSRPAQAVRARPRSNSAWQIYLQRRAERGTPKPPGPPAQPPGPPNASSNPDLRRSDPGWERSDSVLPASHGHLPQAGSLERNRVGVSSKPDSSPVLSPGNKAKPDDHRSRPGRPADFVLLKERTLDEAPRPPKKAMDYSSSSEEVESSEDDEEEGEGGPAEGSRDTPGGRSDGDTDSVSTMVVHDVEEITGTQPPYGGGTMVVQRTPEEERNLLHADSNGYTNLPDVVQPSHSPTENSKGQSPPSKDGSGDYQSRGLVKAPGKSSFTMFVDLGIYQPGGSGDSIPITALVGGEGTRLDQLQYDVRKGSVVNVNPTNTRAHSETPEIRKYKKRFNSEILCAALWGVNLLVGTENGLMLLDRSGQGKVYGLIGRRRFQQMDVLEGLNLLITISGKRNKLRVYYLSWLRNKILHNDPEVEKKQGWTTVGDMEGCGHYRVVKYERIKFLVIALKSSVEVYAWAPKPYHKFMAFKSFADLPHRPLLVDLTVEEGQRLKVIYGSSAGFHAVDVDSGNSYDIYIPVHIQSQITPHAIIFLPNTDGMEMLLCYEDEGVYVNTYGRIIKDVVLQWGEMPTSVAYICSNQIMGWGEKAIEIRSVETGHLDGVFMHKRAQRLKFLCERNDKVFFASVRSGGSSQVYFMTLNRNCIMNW
# [15] = molecular target: Misshapen-like kinase 1 (Homo sapiens) (UniProt Q8N4C8); conditions: at 1 µM
# [16] = molecular target: T4, Serine/threonine-protein kinase 4 (Homo sapiens) (UniProt Q13043); conditions: at 0.1 µM
# T4 sequence (whole entry): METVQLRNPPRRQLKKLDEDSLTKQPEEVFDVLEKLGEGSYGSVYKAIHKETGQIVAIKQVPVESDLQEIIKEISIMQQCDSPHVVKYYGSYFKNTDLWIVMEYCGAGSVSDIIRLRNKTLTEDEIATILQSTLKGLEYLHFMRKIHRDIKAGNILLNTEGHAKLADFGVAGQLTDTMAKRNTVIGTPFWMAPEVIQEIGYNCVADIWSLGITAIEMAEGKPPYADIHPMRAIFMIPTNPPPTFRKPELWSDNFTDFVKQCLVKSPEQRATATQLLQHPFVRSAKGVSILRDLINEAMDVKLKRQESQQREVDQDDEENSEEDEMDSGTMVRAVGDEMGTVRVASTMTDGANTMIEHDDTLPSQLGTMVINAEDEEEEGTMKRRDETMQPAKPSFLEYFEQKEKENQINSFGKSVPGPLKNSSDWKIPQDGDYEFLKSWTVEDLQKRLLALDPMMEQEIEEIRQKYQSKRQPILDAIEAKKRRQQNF
# [17] = molecular target: T4, Serine/threonine-protein kinase 4 (Homo sapiens); conditions: at 1 µM
# [18] = molecular target: T5, Serine/threonine-protein kinase 3 (Homo sapiens) (UniProt Q13188); conditions: at 0.1 µM
# T5 sequence (whole entry): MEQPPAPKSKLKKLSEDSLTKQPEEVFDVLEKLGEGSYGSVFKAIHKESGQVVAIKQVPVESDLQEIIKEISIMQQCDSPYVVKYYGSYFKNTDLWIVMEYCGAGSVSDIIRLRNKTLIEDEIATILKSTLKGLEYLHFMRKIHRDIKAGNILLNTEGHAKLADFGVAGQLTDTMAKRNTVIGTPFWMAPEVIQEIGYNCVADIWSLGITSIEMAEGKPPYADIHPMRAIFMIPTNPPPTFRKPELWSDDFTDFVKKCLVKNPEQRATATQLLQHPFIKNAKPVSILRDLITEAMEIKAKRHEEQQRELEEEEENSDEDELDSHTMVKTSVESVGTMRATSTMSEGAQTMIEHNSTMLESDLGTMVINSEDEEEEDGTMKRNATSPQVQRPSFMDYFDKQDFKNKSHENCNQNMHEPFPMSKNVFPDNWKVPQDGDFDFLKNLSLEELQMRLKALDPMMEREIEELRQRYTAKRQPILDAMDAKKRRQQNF
# [19] = molecular target: T5, Serine/threonine-protein kinase 3 (Homo sapiens); conditions: at 1 µM
# [20] = molecular target: Serine/threonine-protein kinase 26 (Homo sapiens) (UniProt Q9P289); conditions: at 0.1 µM
# Sequence of Serine/threonine-protein kinase 26 (Homo sapiens) (Q9P289 2-416 limits assumed): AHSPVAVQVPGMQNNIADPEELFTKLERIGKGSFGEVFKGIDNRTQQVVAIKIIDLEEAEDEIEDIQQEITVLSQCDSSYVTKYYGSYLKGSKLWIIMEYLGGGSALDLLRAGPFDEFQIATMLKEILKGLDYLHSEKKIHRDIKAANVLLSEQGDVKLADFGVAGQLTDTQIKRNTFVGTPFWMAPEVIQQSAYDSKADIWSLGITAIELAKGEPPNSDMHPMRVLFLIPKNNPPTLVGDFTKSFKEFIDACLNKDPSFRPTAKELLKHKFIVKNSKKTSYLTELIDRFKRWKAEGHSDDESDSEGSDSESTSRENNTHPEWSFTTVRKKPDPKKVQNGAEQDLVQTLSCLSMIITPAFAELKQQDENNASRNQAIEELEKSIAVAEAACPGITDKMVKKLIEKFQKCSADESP
Compound,inhibition [1],inhibition [2],inhibition [3],inhibition [4],inhibition [5],inhibition [6],inhibition [7],inhibition [8],inhibition [9],inhibition [10],inhibition [11],inhibition [12],inhibition [13],inhibition [14],inhibition [15],inhibition [16],inhibition [17],inhibition [18],inhibition [19],inhibition [20]
N#Cc1cccc(Nc2ncc(-c3ccccc3)o2)c1,11.6%,4.81%,1.97%,1.44%,5.62%,2.27%,3.84%,0.79%,2.94%,4.93%,23.8%,2.21%,2.12%,5.1%,19.2%,3%,5.15%,4.16%,5.23%,-0.1%
CC1(C)CC(n2cnc(-c3ccc(F)cc3)c2-c2ccnc(N)n2)CC(C)(C)N1,4.57%,3.04%,-0.43%,-0.39%,-1.87%,1.32%,6.74%,1.36%,2.09%,2.07%,2.96%,1.4%,1.04%,1.2%,4.78%,-3.13%,-0.15%,-0.38%,-1.38%,-0.28%
Nc1ncnc2occ(-c3ccc(NC(=O)Nc4cc(C(F)(F)F)ccc4F)cc3)c12,,24.4% and 17.3%,69.9% and 55.9%,13.4% and 13.3%,92.5% and 68.8%,25% and 20.8%,69.2% and 63.1%,35.8% and 34.4%,66.3% and 65.5%,7.35% and 0.68%,22.3% and 6.15%,1.15% and -1.72%,2.3% and 0.44%,6.26% and -2.13%,19.9% and 2.27%,4.27% and -2.54%,8.75% and 0.44%,4.42% and -3.89%,6.36% and -2.2%,0.12% and -0.14%
Cc1cc(O)cc(C)c1/C=C/c1cncc(C(N)=O)c1,11.7%,2.21%,7.09%,8.73%,1.85%,4.97%,20.2%,2.32%,8.96%,4.83%,13.9%,2.17%,3.39%,4.8%,7.34%,2.44%,7.28%,2.17%,4.31%,-0.63%
COc1ccccc1-c1cc(/C=C2\C(=O)Nc3ncc(Br)cc32)cc(Br)c1O,93%,12.4%,57.2%,7.31%,87.5%,5.49%,5.99%,0.42%,5.34%,5.7%,14%,6.54%,5.7%,5.71%,13.3%,6.41%,8.19%,7.78%,8.09%,2.55%
